Bioassay records from PubChem.
Dicer inh = inhibitors of Dicer pre-microRNA processing, primary screen, biochemical, cat-ELCCA, chemiluminescence | z-score at 25 µM | AID 1347074, 2019 | cat-ELCCA pre-miR-21 Dicer processing; hits give high values | hit rate 6% among 47,000 | Endoribonuclease Dicer (Homo sapiens), Q9UPY3; in the data active = z-score above about 3, passing the limit was not always enough;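 also: plate controls were vehicle for no effect and no enzyme for full effect; higher signal means more uncleaved substrate so more Dicer inhibition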
Target sequence (Q9UPY3 whole entry, looked up): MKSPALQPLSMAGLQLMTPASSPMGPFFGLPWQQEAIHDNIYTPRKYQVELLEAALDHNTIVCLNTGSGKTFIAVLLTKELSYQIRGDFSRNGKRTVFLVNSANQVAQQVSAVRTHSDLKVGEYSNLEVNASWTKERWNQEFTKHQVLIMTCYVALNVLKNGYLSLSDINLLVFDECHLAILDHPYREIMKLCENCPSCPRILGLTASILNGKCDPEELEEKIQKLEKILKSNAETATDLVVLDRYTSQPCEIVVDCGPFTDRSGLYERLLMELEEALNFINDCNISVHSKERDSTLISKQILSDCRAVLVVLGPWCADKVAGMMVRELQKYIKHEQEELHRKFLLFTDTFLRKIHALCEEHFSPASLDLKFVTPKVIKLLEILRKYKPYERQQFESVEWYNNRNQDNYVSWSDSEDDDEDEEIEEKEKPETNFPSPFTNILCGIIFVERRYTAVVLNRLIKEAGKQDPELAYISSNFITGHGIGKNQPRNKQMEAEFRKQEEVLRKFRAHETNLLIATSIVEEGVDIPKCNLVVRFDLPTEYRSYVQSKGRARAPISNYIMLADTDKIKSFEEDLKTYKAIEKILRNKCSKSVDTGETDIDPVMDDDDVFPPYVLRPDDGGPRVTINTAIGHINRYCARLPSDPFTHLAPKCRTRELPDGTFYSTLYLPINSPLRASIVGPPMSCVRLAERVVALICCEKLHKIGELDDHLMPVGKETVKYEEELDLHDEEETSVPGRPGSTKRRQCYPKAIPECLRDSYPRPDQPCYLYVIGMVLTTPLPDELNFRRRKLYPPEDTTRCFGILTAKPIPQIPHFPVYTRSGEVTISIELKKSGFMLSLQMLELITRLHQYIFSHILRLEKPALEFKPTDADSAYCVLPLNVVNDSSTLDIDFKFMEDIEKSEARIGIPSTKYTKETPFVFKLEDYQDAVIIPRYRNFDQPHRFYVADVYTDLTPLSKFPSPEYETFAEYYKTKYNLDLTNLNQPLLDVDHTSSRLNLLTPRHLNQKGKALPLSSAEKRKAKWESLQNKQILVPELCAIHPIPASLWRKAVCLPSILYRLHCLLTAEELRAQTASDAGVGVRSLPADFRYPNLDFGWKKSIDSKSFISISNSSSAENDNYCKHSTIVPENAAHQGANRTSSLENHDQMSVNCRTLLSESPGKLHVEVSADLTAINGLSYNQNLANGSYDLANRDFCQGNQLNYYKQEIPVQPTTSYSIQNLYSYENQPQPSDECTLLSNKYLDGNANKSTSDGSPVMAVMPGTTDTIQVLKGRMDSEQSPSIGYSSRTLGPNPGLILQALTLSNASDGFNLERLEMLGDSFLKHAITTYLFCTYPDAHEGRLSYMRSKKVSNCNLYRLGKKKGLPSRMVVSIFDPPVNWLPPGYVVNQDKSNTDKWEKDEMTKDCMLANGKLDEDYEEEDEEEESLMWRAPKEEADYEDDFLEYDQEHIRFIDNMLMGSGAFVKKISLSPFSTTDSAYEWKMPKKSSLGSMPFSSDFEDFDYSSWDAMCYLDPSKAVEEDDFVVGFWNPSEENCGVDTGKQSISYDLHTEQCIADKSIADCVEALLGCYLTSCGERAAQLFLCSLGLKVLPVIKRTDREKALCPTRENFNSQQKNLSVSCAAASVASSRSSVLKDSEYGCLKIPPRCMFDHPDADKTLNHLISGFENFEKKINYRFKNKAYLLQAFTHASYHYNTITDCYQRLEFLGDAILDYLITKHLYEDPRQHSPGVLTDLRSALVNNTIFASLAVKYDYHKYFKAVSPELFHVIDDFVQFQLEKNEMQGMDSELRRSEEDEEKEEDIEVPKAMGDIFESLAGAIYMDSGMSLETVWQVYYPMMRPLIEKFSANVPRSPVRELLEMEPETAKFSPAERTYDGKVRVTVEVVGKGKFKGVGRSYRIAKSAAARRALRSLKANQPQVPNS
Starred values were filed as active, the others as inactive. The entries come from a sample that favours hits as a whole.

How did CCCCOC(=O)c1c(C)n(S(C)(=O)=O)c2ccc(NS(C)(=O)=O)cc12 do in these assays?
Dicer inh: 1.5

How did Cc1n(CC(=O)c2ccc(C(C)(C)C)cc2)c2ccccc2[n+]1C do in these assays?
Dicer inh: 4.9*

How did Nc1[nH]c(=S)[nH]c(=O)c1C(c1ccc([N+](=O)[O-])cc1)c1c(N)[nH]c(=S)[nH]c1=O do in these assays?
Dicer inh: 2.1

How did Cn1c(Oc2ccc(F)cc2)nc2c1c(=O)n(Cc1ccccc1)c(=O)n2C do in these assays?
Dicer inh: 0.4

Results for O=C(CSCCS(=O)(=O)c1ccccc1)NCc1ccccc1 ?
Dicer inh: -0.8

How did Cc1c(N)ccc2[nH]c(-c3ccc(N)cc3)nc12 do in these assays?
Dicer inh: 6.3*

How did Cc1cc(C)n2c(SCC(C)C)nnc2n1 do in these assays?
Dicer inh: -0.03

How did O=C(Nc1nnc(CCS(=O)(=O)c2ccc3ccccc3c2)s1)C1CCCCC1 do in these assays?
Dicer inh: -0.45

Results for CCCCCCCCNC(C)C(O)c1ccc(SC(C)C)cc1 (stereo not given) ?
Dicer inh: 33

What do the screens show for `CCOC(=O)C1(C)C(Br)=C(Nc2ccc(Cl)cc2)C(=O)N1c1ccccc1` (stereo not given)?
Dicer inh: 1.2

What do the screens show for `Cc1ccc2ncnc(NCc3ccco3)c2c1`?
Dicer inh: 4.5*

How did COC(=O)C1=C(C)O/C(=C2/C=CC=CN2)C(C)=C1 do in these assays?
Dicer inh: 3.1*

What do the screens show for `Cc1c(-c2cc(N3C(=O)c4ccccc4C3=O)n(C)n2)sc2ccc(Cl)cc12`?
Dicer inh: -1.1

How did Cc1nnc2n1NC(c1ccc(F)cc1)C(C(=O)Nc1ccc(Br)cc1Cl)S2 (stereo not given) do in these assays?
Dicer inh: 3.4*

What do the screens show for `CCOC(=O)C1=C(C)NC2=C(C(=O)CCC2)C1c1ccc(OC)c(O)c1` (stereo not given)?
Dicer inh: 9.1

How did CCc1ccc(CN2CCN(C3CCCCC3)CC2)cc1 do in these assays?
Dicer inh: 2.5

What do the screens show for `Clc1cccc(Sc2ccc(-c3ccccn3)s2)c1`?
Dicer inh: -0.72

What do the screens show for `COc1cc(C2Nc3cccc4cccc(c34)N2)ccc1O`?
Dicer inh: 3.6*

Results for O=C1CC(c2ccc(Cl)cc2)Cc2nc(N3CCN(Cc4ccccc4)CC3)ncc21 (stereo not given) ?
Dicer inh: 0.23

Results for Cn1c(=O)n(CC(=O)O)c(=O)c2c1nc1n2CCCN1c1ccc(F)cc1 ?
Dicer inh: 0.5

What do the screens show for `Cn1nc(-c2ccc(-c3ccn(C(=O)c4ccc(Cl)cc4)n3)s2)cc1C(F)(F)F`?
Dicer inh: 0.46

How did Cc1ccc(C2C(C#N)=C3N=C(N)c4ccccc4N3C3=C2C(=O)CCC3)cc1 (stereo not given) do in these assays?
Dicer inh: 2.5

Results for CCOCCOC(=O)C1=C(C)NC2=C(C(=O)CC(c3ccccc3)C2)C1c1ccc(F)cc1 (stereo not given) ?
Dicer inh: 1.6

How did COc1ccc(O)c(C2=NN3C(C2)c2ccccc2OC3c2ccc(F)cc2)c1 (stereo not given) do in these assays?
Dicer inh: 2.4

What do the screens show for `O=C(O)c1ccc(CN2C(=O)COc3ccccc32)cc1`?
Dicer inh: -0.72

What do the screens show for `Cc1nn(-c2ccccc2)cc1/C=N/NC(=O)CSc1nnc(-c2ccncc2)n1-c1ccccc1`?
Dicer inh: 1.5

What do the screens show for `COc1cc(OC)cc(-c2nc3n(n2)C(c2ccc(F)cc2)C2=C(CC(C)(C)CC2=O)N3)c1` (stereo not given)?
Dicer inh: 0.76

How did COc1ccc(Nc2c3c4c(c(Br)ccc4n(C)c2=O)C(=O)c2ccccc2-3)cc1 do in these assays?
Dicer inh: 0.38

How did CC(C)(CCC(C)(C)N1C(=O)c2cccc3cccc(c23)C1=O)N1C(=O)c2cccc3cccc(c23)C1=O do in these assays?
Dicer inh: 2.2

What do the screens show for `COc1ccc(C2Oc3ccccc3C3CC(c4ccccc4O)=NN32)cc1` (stereo not given)?
Dicer inh: 5.3

How did Cc1nc(-c2coc3c(C)c(O)c(CN(C)C)cc3c2=O)cs1 do in these assays?
Dicer inh: -0.18

What do the screens show for `OCCCCCCN(Cn1nnc2ccccc21)Cn1nnc2ccccc21`?
Dicer inh: 0.54

What do the screens show for `CNS(=O)(=O)c1cc2c(c([N+](=O)[O-])c1)-c1c(cc(S(=O)(=O)NC)cc1[N+](=O)[O-])C2=O`?
Dicer inh: 0.91

What do the screens show for `Cc1cc(C)c(C(=O)CC(=O)c2ccccc2Cl)c(O)c1`?
Dicer inh: 1.4

How did Cc1ccc(S(=O)(=O)n2c(=O)sc3ccccc32)cc1 do in these assays?
Dicer inh: -0.13

How did COC(=O)C1=C(C(=O)c2ccc(C)cc2)C(c2ccccc2F)n2nnnc2N1 (stereo not given) do in these assays?
Dicer inh: 0.83

Results for O=S(=O)(Nc1nc2ccccc2nc1Nc1ccc(Cl)cc1)c1ccccc1 ?
Dicer inh: 0.86

What do the screens show for `CC[n+]1c(C)n(-c2ccccc2)c2ccccc21`?
Dicer inh: 10*

How did CC(C)(C)/C=N/N/C=C(\C#N)S(=O)(=O)C(C)(C)C do in these assays?
Dicer inh: -1.5

How did CCOC(=O)Nc1nc2ccccc2[nH]1 do in these assays?
Dicer inh: -1

What do the screens show for `CC(=O)NOC(=O)c1c(-c2c(Cl)cccc2Cl)noc1C`?
Dicer inh: 0.86

What do the screens show for `CCOC(=O)C1=NNC2C(=O)N(c3ccc(OC)cc3)C(=O)C12` (stereo not given)?
Dicer inh: 0.69

Results for Cc1ccc(S(=O)(=O)NCCCCCC(=O)O)cc1 ?
Dicer inh: -0.2

What do the screens show for `Cc1sc2c(c1C)C(=O)/C(=C\Nc1ccccn1)S(=O)(=O)N2C`?
Dicer inh: 0.25

Results for CCOc1cc(C2C(C(=O)OC)=C(C)NC3=C2C(=O)CC(c2ccccc2)C3)cc(Cl)c1O (stereo not given) ?
Dicer inh: 3.7*

Results for Cc1ccc(-n2cnc3cc(NCc4ccncc4)ccc32)cc1 ?
Dicer inh: 13

What do the screens show for `O=C(NCCCCCCO)OCC1c2ccccc2-c2ccccc21`?
Dicer inh: -0.78

How did CC1(C)NC(=O)N(CC(O)COc2ccc(Br)cc2)C1=O (stereo not given) do in these assays?
Dicer inh: 3.1*

How did CC(=O)c1ccc(OCc2cccc(C(=O)N3CCN(c4ncccc4C(F)(F)F)CC3)c2)cc1 do in these assays?
Dicer inh: -0.77

How did O=C1c2ccccc2S(=O)(=O)N1Cc1cccc2ccccc12 do in these assays?
Dicer inh: -0.65

What do the screens show for `O=C(Nc1cc(C(F)(F)F)ccc1Cl)C(=S)N1CCOCC1`?
Dicer inh: -0.41

Results for COc1ccc(-c2nnc3c4cnn(-c5ccccc5)c4ncn23)cc1 ?
Dicer inh: 0.08

What do the screens show for `COc1ccc2cc(C(=O)/C=C/N(C)C)ccc2c1`?
Dicer inh: -0.67

How did COc1ccc(-c2c(C)oc3cc(OC(C)C(=O)O)ccc3c2=O)cc1OC (stereo not given) do in these assays?
Dicer inh: 1.3

How did CC(NC(=O)C(C(=O)NC(C)C1CC2CCC1C2)C12CC3CC(CC(C3)C1)C2)C1CC2CCC1C2 (stereo not given) do in these assays?
Dicer inh: 0.37

Results for Cc1cccc(NC(=O)/C=C/C(=O)O)c1 ?
Dicer inh: -0.11

What do the screens show for `CCCNC(=O)O/N=C(\N)c1c(-c2c(Cl)cccc2Cl)noc1C`?
Dicer inh: 4.5*

What do the screens show for `O=S(=O)(c1ccc(Cl)cc1)c1nc(-c2ccccc2Cl)oc1N1CCOCC1`?
Dicer inh: 1.1
